Screens from PubChem.
Insulin prom up: MIN6 insulin promoter up-regulation. MIN6 insulin promoter-GFP reporter, high-content imaging; stronger effect = higher value. actives 0.3% (n = 190,000). z-score at 5 µM;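 active means z-score above 3 at 5 µM with at least 500 cells counted in the well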
ROMK mod: modulators of human ROMK potassium channel. actives 2% (n = 130,000). Tet-inducible ROMK, thallium flux fluorescence; actives lie on both sides. AID 1918. B-score at 10 µM;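 active means signal ratio slope over the read window, or its plate-corrected B-score, at least 3 SD from the plate mean, either direction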;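 further: B-score of the F/F0 ratio slope over 7 to 12 s after thallium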
Target sequence (P48048 whole entry, looked up): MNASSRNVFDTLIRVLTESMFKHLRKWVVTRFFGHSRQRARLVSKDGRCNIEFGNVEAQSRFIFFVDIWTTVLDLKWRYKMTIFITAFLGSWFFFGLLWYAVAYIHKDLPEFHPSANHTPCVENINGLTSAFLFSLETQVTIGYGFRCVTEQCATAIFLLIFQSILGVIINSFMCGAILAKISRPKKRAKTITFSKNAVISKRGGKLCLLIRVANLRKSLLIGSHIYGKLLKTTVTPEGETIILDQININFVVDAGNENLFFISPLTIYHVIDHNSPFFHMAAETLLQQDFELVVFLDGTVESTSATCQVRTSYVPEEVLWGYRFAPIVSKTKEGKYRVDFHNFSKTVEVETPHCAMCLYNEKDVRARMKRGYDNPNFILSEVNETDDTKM
Cl transport mod: modulators of human KCC2 chloride dependent transport; KCC2 cells, thallium flux FluoZin-2 fluorescence; Q9H2X9; actives 2.2% (n = 190,000); AID 1456; B-score of Tl+ flux slope (higher = more flux/activation; lower = inhibition) at 10 µM;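 active means thallium flux slope and its plate-corrected score both differing from the plate sample mean at a set confidence after two filtering rounds, in either direction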;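 further: slope of fluorescence scaled to starting intensity during 10 to 20 s after thallium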
WT yeast gro inh: growth inhibition of WT yeast, mitochondrial fusion screen; mitochondrial fusion phenotypic screen, WT strain; inhibition, % at 10 µM; actives 2.1% (n = 190,000); AID 1362; in the data active means inhibition above about 58%; tested in S. cerevisiae
L major viab: inhibitors of Leishmania major promastigote growth; Leishmania major promastigotes, resazurin fluorescence viability; inhibition, % at 10 µM; actives 9% (n = 200,000); in the data active means inhibition above about 50%;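 further: promastigotes grown with compound for 44 hours at 28 °C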
INS promoter inh: TRM-6 insulin promoter activity inhibition; actives 0.9% (n = 130,000); TRM-6 cells (human fetal islet line), insulin promoter-eGFP reporter, imaging; reporter expression induced with tamoxifen; inhibition, % at 2 µM; AID 1273;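 active means inhibition above the mean plus 3 SD, with well images judged a real hit on visual review, cut at about 60% in these data, passing the limit was not always enough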
* = called active by the depositor; . = no result shown. Hits are enriched below; roughly 12% of the tested compounds scored in any of these assays.

SMILES	Insulin prom up	ROMK mod	Cl transport mod	WT yeast gro inh	L major viab	INS promoter inh
O=C(O)C1CCCCC1C(=O)N1CCCC1 (centres undefined)	.	0.037	1.3	-13	-3	.
O=C(CN1CCOCC1)NN=C1CCCCCCCCCCC1	-0.52	-0.59	0.37	-6	52*	31
COc1cccc(C(=O)Nc2ccccc2N2CCCC2)c1	-0.93	.	0.43	8	4	23
FC(F)(F)c1nc2ccccc2[nH]1	-0.19	.	0.027	.	.	.
Cc1noc(C)c1S(=O)(=O)Nc1ccc(C(=O)N2CCCCC2)cc1	0.23	0.042	.	11	-5	19
CCCCOc1ccc(C(=O)N2CCCCCC2)cc1	0.15	-1.1	0.49	-5	1	9
Cc1ccsc1/C=C/C1=Cc2c(sc(NC(=O)CSc3n[nH]c(N)n3)c2C#N)C(C)(C)C1	.	.	-1.2	-11	100*	-61
O=c1cc(O)sc2ccccc12	0.18	0.095	-0.81	13	-3	.
O=C(Nc1ccc(F)cc1)c1ccccc1F	0.7	0.18	-0.76	7	-1	-14
Cc1cc(C)c(OCCCCN2CCC(C)CC2)c(Br)c1	-0.68	0.3	-0.76	39	98*	-41
COc1ccc(-c2cn3cc(C)ccc3n2)cc1Br	-0.47	0.18	-0.26	21	84*	34
COc1ccc(C2c3c(ncn(Cc4ccco4)c3=N)Oc3ccc4ccccc4c32)cc1 (centres undefined)	-0.79	.	0.39	64*	99*	.
CC(C)(C)SCCNS(=O)(=O)c1ccc(Cl)cc1	.	0.13	-0.55	7	1	10
Nc1c2c(nc3ccn(Cc4ccccc4)c(=O)c13)CCC2	-0.98	-2.3	-0.091	13	89*	.
Cc1cc(Cl)ccc1NC(=O)CSc1nnc(Cc2cccs2)n1Cc1ccco1	-0.22	.	-0.018	9	86*	-43
O=C(Nc1ccccc1)c1sc2cc(C(F)(F)F)cnc2c1-c1cccs1	0.14	0.071	-1.6	21	59*	-22
CC(C)(C)NC(=S)Nc1ccc(Nc2ccccc2)cc1	.	.	.	73*	61*	25
O=C(Nn1c(-c2ccccc2)nc2ccccc2c1=O)C1CCC1	1.7	0.3	0.38	70*	3	.
O=C1Cc2ccccc2C(=O)N1Cc1ccccc1	-0.5	0.58	.	-1	2	21
CCCCCCOc1ccc(N2C(=O)CC(S/C(N)=N/N=C(\C)c3cccs3)C2=O)cc1 (centres undefined)	1.4	0.74	-0.68	38	-2	.
CN1N=C(c2ccc(Cl)cc2)CC(c2ccc(Cl)cc2)C1=O (centres undefined)	0.8	-1.8	-2	65*	30	.
COc1ccc2c(c1)CCC1=C2NC(=S)NC1c1ccc(N(C)C)cc1 (centres undefined)	-0.38	0.016	0.28	81*	90*	.
CCOC(=O)C1CCN(C(c2cc3ccc(C)cc3[nH]c2=O)c2nnnn2C2CCCCC2)CC1 (centres undefined)	.	.	0.2	4	88*	33
COc1ccc(OC)c(N/C=C/C(=C(C#N)C#N)N(C)C)c1	-0.15	1.1	.	11	8	.
Cc1ccc(N(C)C(=O)c2ccc3c(Cl)c4c(nc3c2)CCC4)cc1C	-0.6	-0.25	-0.62	83*	16	-80
SMILES	Insulin prom up	ROMK mod	Cl transport mod	WT yeast gro inh	L major viab	INS promoter inh
O=C(NCCc1ccccn1)c1cc(-c2ccc(Cl)c(Cl)c2Cl)nc2ccccc12	-0.47	.	-0.6	30	38	.
O=c1oc2ccc3ccccc3c2cc1-c1nc2ccccc2o1	.	.	-0.31	.	100*	38
O=C(NCc1ccco1)c1cccn2c(=O)c3sccc3nc12	.	.	-1.7	.	6	20
Cc1cccc(NC(=S)N2CCn3cccc3C2c2cccnc2)c1 (centres undefined)	0.02	.	-0.49	10	89*	.
Cc1cc(Br)c(Cl)cc1NC(=O)CN1C(=O)C2C3CC(c4ccccc4)C(C3)C2C1=O (centres undefined)	0.29	-0.23	0.11	70*	84*	-11
CCc1cc(C(=O)c2ccccc2OC)c(N)s1	-0.11	.	0.11	13	18	.
COc1ccccc1CNC(=O)c1cccs1	0.09	0.056	-0.45	5	-4	17
Fc1ccc(-c2n[nH]c(=S)n2CC2CCCO2)cc1 (centres undefined)	0.78	2.4*	0.45	9	0	.
CCOC(=O)c1c(-c2ccccc2)csc1NC(=O)CSc1nncs1	-1.6	-0.64	-0.91	59*	13	0
OCCN1CCN(CC(O)COc2ccc(C34CC5CC(CC(C5)C3)C4)cc2)CC1 (centres undefined)	-0.86	-0.97	1.6	94	100*	-36
Cc1ccc(C(=O)N/C(=C\c2ccc(-c3ccc(Br)cc3)o2)C(=O)NC2CCS(=O)(=O)C2)cc1 (centres undefined)	-0.01	.	0.036	2	-7	.
COc1ccc(C2=Nn3c(nnc3-c3ccc(OC)cc3)SC2)cc1	.	.	-0.3	6	61*	.
COc1ccc(C(=O)Nc2nc(-c3cccs3)cs2)cc1	-0.07	.	-0.83	54	3	-24
CCc1ccc2c(c1)cc(CN(C(=S)Nc1cccc(C)c1)C1CC1)c1nnnn12	0.24	.	.	10	-4	33
C=CCNC(=S)Nc1sc2c(c1C(=O)OCC)CC(C(C)C)OC2 (centres undefined)	0.08	.	32*	10	0	23
COc1ccc(N2CCN(c3cnc4ccccc4n3)CC2)cc1	-0.64	-0.89	-0.76	4	-4	-20
Cc1ccc(C(=O)c2cnc3ccccc3c2-c2ccccc2)cc1	-0.07	0.024	-0.57	-6	57*	.
C=CCNC(=O)/C(=C\c1ccc(Br)cc1)NC(=O)c1ccccc1OC	3.4*	-1.2	0.72	-22	5	.
O=C(NCCCn1ccnc1)/C(=C\c1cccs1)NC(=O)c1ccco1	-0.12	-0.35	-0.13	-16	56*	0
O=C1c2cccnc2C(=O)N1Cc1ccccc1	0.47	.	0.044	7	-8	.
CCOC(=O)N1CCC(N2Cc3cccc(C(=O)N4CCN(c5cccc(Cl)c5)CC4)c3C2=O)CC1	.	-0.62	-0.038	-5	10	38
CCc1c(C(=O)NNC(=S)NC2CCCCC2)csc1C	-0.35	-1.2	1.4	0	5	.
O=C(Cn1nc(C(F)(F)F)c2c1CCCC2)NC1CCCC1	.	-0.56	-0.68	0	-8	-30
Cc1cc(C(=O)N/N=C/c2cc(Br)cc(Br)c2OC(=O)c2cccc(F)c2)n[nH]1	-1.8	0.29	1	18	98*	.
